High-throughput results as filed in PubChem.
The list is not random: actives were taken first. Their share in the collection is about 3.5%.
mHTT-CaM PPI inh = disrupts binding of mutant huntingtin to calmodulin | AlphaScreen His-mHTT/GST-CaM binding, luminescence | inhibition, % at 15 µM | 190,000 compounds, 3.6% hits | AID 1671202;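 further: 0% = both proteins with DMSO and 100% = one protein alone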
Pf apPOL block = Pf-apPOL DNA polymerase inhibition; 210,000 compounds, 0.25% hits; inhibition, % at 10 µM; Recombinant Pf-apPOL, molecular beacon fluorescence, 1.5 h
An asterisk follows results filed as active; ! = not active in a repeat. No stated cut-off is given here; in the data, active means inhibition above about 50%; inactive means the rest.

`COc1cccc(C2CC(=O)Nc3n[nH]c(-c4ccccc4)c32)c1` (stereo unspecified) gave mHTT-CaM PPI inh 12.9 and Pf apPOL block 0.8.
Screening Cc1ccc(-c2cn3cc(C(=O)NC(C)c4cccnc4)ccc3n2)cc1 (stereo unspecified) returned mHTT-CaM PPI inh 51.4* and Pf apPOL block 0.5.
CC(=O)N1CCc2[nH]c3ccc(C(=O)N4CCN(Cc5ccccc5)CC4)cc3c2C1 was read as mHTT-CaM PPI inh 38.4 and Pf apPOL block -0.4.
For COc1ccc(N2COc3ccc(Cl)cc3C2)cc1 the results were mHTT-CaM PPI inh 73.0* and Pf apPOL block 1.5.
Screening [N-]=[N+]=N[C@@H](CCN1CC[C@H](OCc2ccccc2)CCC1=O)c1ccccc1 returned mHTT-CaM PPI inh 51.4* and Pf apPOL block -3.0.
`CCC(=O)N1CCc2c(c(C(=O)NCc3cccc(C)c3)nn2C)C1` gave mHTT-CaM PPI inh 25.8 and Pf apPOL block 30.4.
For CCOc1ccc(N(CC(=O)Nc2ccccc2OCC)S(C)(=O)=O)cc1 the results were mHTT-CaM PPI inh 14.9 and Pf apPOL block -1.6.
For CC1CCc2cc(F)cc3c(O)c(C(=O)NCCCN(C)C)c(=O)n1c23 (stereo unspecified) the results were mHTT-CaM PPI inh 99.0* and Pf apPOL block -66.3.
CCOc1ccccc1NC(=O)c1c[nH]c(=O)n(-c2ccc(F)cc2)c1=O was read as mHTT-CaM PPI inh 72.4* and Pf apPOL block -13.2.
OC(COCc1ccccc1)Cn1cnc2ccccc21 (stereo unspecified) was read as mHTT-CaM PPI inh -9.0 and Pf apPOL block 3.3.
`COc1cc(NC(=O)c2nc(-c3cccc(F)c3)n3c2CCCCC3)cc(OC)c1OC` gave mHTT-CaM PPI inh 64.5* and Pf apPOL block 5.8.
Screening CC(=O)N1N=C(c2ccc([N+](=O)[O-])cc2)CC1c1ccccc1 (stereo unspecified) returned mHTT-CaM PPI inh 15.0 and Pf apPOL block -4.4.
CN(C)c1ccc(/C=C2\C(=O)Nc3ccc(Br)cc32)cc1 was read as mHTT-CaM PPI inh 99.0* and Pf apPOL block -34.3.
`Fc1ccc(-c2nc3ccccc3[nH]2)cc1` gave mHTT-CaM PPI inh -15.6 and Pf apPOL block -4.5.
N#CC1=C(N)C(C#N)(C#N)C(c2ccccc2Cl)C2CSCC=C12 (stereo unspecified) was read as mHTT-CaM PPI inh 41.0 and Pf apPOL block -0.2.
For COCCN=C1Nc2ccccc2NC12CCCN(C(=O)c1cc(F)ccc1F)C2 (stereo unspecified) the results were mHTT-CaM PPI inh 17.5 and Pf apPOL block -4.3.
`O=C(Cn1cnc2c(-c3ccc(F)cc3)csc2c1=O)Nc1cc(F)ccc1F` gave mHTT-CaM PPI inh -9.0 and Pf apPOL block -1.4.
For Cc1ccc(C2=NN(C(=O)c3ccccc3Cl)C(O)(C(F)(F)F)C2)cc1 (stereo unspecified) the results were mHTT-CaM PPI inh -1.0 and Pf apPOL block 0.1.
For COCCCN1COc2ccc3c(c2C1)OC(=Cc1cc(OC)c(OC)c(OC)c1)C3=O the results were mHTT-CaM PPI inh 29.3 and Pf apPOL block -28.5.
For Cc1c(Br)cc(C(=O)N2CCCC2)c(C)c1C the results were mHTT-CaM PPI inh 3.2 and Pf apPOL block -5.8.
Screening CCOc1ccc(Nc2nc(-c3ccccc3)cs2)cc1 returned mHTT-CaM PPI inh 8.9 and Pf apPOL block -2.1.
`O=C1NC(c2ccc(Br)cc2)=C(c2ccccc2)C1=O` gave mHTT-CaM PPI inh 53.0* and Pf apPOL block -2.7.
`CCc1cc(-c2[nH]ncc2-c2cnn(-c3ccccc3)c2)c(O)cc1O` gave mHTT-CaM PPI inh 93.7* and Pf apPOL block -3.3.
For CNC(=O)COc1ccc(Nc2nnc(-c3ccc(C)cc3)c3ccccc23)cc1 the results were mHTT-CaM PPI inh 67.0*! and Pf apPOL block -0.5.
For Cc1ccc2nc(-c3cc(N=Cc4cccc([N+](=O)[O-])c4O)ccc3O)[nH]c2c1 the results were mHTT-CaM PPI inh 59.0* and Pf apPOL block 0.3.
`O=C(Nc1ccc(F)c(Cl)c1)c1cc2c(=O)n3ccccc3nc2s1` gave mHTT-CaM PPI inh -4.0 and Pf apPOL block -6.2.
`O=C(C1CCCN(S(=O)(=O)c2ccccc2[N+](=O)[O-])C1)N1CCc2ccccc2C1` (stereo unspecified) gave mHTT-CaM PPI inh 17.7 and Pf apPOL block 0.8.
CCCNC(=O)N1CC(CN(C)C)C2(CCOCC2)C1 (stereo unspecified) was read as mHTT-CaM PPI inh -11.8 and Pf apPOL block 0.9.
`O=C(Nc1cccc(F)c1)C1CCCN(c2ncc(-c3ccccc3)cn2)C1` (stereo unspecified) gave mHTT-CaM PPI inh -7.2 and Pf apPOL block -1.0.
Screening COc1cccc(CNC(=O)c2cc3c(n2C)CCN(Cc2cccc(OC)c2)C3)c1 returned mHTT-CaM PPI inh 59.2* and Pf apPOL block -4.3.
Screening Cc1cccc(NC(=O)CN2CCC3(CC2)N=C(c2ccc(F)cc2)C(=O)N3)c1 returned mHTT-CaM PPI inh -8.3 and Pf apPOL block -0.7.
COc1cc(/C=C2\C(=O)NN(c3cccc(Br)c3)C2=O)cc(Cl)c1OC(C)C was read as mHTT-CaM PPI inh 84.0* and Pf apPOL block -4.4.
Screening C=CCN(c1ccccc1)S(=O)(=O)c1ccc2[nH]cc(C(=O)NCCCC)c(=O)c2c1 returned mHTT-CaM PPI inh 32.0 and Pf apPOL block -4.7.
`COc1ccc(OCC(=O)N2CCCC2c2nc(-c3cccc(C)c3)no2)cc1` (stereo unspecified) gave mHTT-CaM PPI inh 14.9 and Pf apPOL block 0.8.
O=C(COc1cccc(Cl)c1)NCc1ccco1 was read as mHTT-CaM PPI inh -3.9 and Pf apPOL block -19.5.
`O=C(Nc1ccccc1C(=O)O)c1ccccc1` gave mHTT-CaM PPI inh -3.3 and Pf apPOL block -120.1.
For O=C1CCCC2=C1C(c1ccc([N+](=O)[O-])cc1)C1C(=O)c3ccccc3C1=N2 (stereo unspecified) the results were mHTT-CaM PPI inh 26.0 and Pf apPOL block 17.3.
Screening CCOc1ccc(/C=C2\SC(=N)N(c3ccc4c(c3)OCO4)C2=O)cc1OC returned mHTT-CaM PPI inh 11.0 and Pf apPOL block -6.2.
Screening COc1ccc(CNC(=O)CN2CCc3ccccc3C2C(=O)N2CCC(C)CC2)cc1 (stereo unspecified) returned mHTT-CaM PPI inh 6.5 and Pf apPOL block -2.4.
`O=C(NCCCn1ccnc1)C(=O)NCc1ccc(F)cc1` gave mHTT-CaM PPI inh 70.2* and Pf apPOL block -5.8.
`CNC(=O)CN(c1ccccc1C)S(=O)(=O)c1ccc(C)cc1` gave mHTT-CaM PPI inh 2.2 and Pf apPOL block -4.2.
`CCC(C)c1ccccc1NC(=O)Cc1ccc(Br)cc1` (stereo unspecified) gave mHTT-CaM PPI inh -19.7 and Pf apPOL block -5.9.
Cc1occc1C(=O)Nc1ccccc1NC(=O)c1ccoc1C was read as mHTT-CaM PPI inh 9.1 and Pf apPOL block 4.2.
`O=C1NC(=Nc2ccccc2)S/C1=C/c1ccc(O)c(O)c1` gave mHTT-CaM PPI inh 43.0 and Pf apPOL block -13.4.
Screening CCCN1CCc2nc(N3CCN(c4ccccc4F)CC3)ncc2C1 returned mHTT-CaM PPI inh 14.7 and Pf apPOL block -3.5.
CCOC(CNC(=O)c1ccc2c(c1)ncn2-c1cc(Cl)ccc1OC)OCC was read as mHTT-CaM PPI inh 53.0* and Pf apPOL block -4.2.
Screening CCC(=O)N(C)CC(=O)N1N=C(c2ccc(C)c(C)c2)CC1c1ccc(C)cc1 (stereo unspecified) returned mHTT-CaM PPI inh 47.0 and Pf apPOL block 0.1.
O=c1cc(O)n(-c2ccccc2)[nH]1 was read as mHTT-CaM PPI inh 20.3 and Pf apPOL block 53.3*.
